Test results: the supplement of paper PMC10849652
Of roughly 7,900 targets only a part is listed; those with a hit were picked by preference. About 0.6% of all pairs of compound and target were hits. A number with no mark means an inactive call.

Columns and labels:
Experiment in all cases: log2 fold change, soluble protein after heating vs DMSO (PISA); higher = thermal stabilisation; K562 cells, 10 uM, 30 min; active = over 0.2 and 3.5 SD of the protein, either way, in both replicates (recomputed)
[1] = compound: CC1=C(C=C(C=C1)NC(=O)C2=CC(=CC=C2)C(C)(C)C#N)NC3=CC4=C(C=C3)N=CN(C4=O)C
Method in brief: (§1)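 K562 cells at 2×10^6 cells/mL were treated for 30 min with 10 μM compound, and aliquots were heated for 3 min over 48°C-58°C before pooling. Extraction used PBS with 0.5% NP-40 at 4°C, and soluble protein was the supernatant after 21,000xg for 90 min, measured by TMTpro 16plex LC-MS/MS with channel sums equalised. Thermal stability values, relative to control samples and from duplicates, are log2 fold changes.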

[2] = compound: CC1=C(C=C(C=C1)NC(=O)C2=CC(=CC=C2)N(C)C)NC(=O)C3=CC=C(C=C3)O
Method in brief: as §1

[3] = compound: CC1=CC=C(C=C1)SC2=C3C=C(SC3=CN=C2)C(=O)N
Method in brief: as §1

[4] = compound: CC1=NC(=CC=C1)C2=C(N=C(N2)C(C)(C)C)C3=CC4=NC=CN=C4C=C3
Method in brief: as §1

Nexturastat A = compound: CCCCN(Cc1ccc(C(=O)NO)cc1)C(=O)Nc1ccccc1 [Nexturastat A]
Method in brief: as §1

vemurafenib = compound: CCCS(=O)(=O)Nc1ccc(F)c(C(=O)c2c[nH]c3ncc(-c4ccc(Cl)cc4)cc23)c1F [vemurafenib]
Method in brief: as §1

[5] = compound: CCCS(=O)(=O)Nc1ccc(F)c(C(=O)c2c[nH]c3ncc(Cl)cc23)c1F
Method in brief: as §1

[6] = compound: CCCc1cc(C)[nH]c(=O)c1CNC(=O)c1cc(-c2ccnc(N3CCN(C)CC3)c2)cc2c1cnn2C(C)C
Method in brief: as §1

givinostat = compound: CCN(CC)Cc1ccc2cc(COC(=O)Nc3ccc(C(=O)NO)cc3)ccc2c1 [givinostat]
Method in brief: as §1

barasertib = compound: CCN(CCCOc1ccc2c(Nc3cc(CC(=O)Nc4cccc(F)c4)[nH]n3)ncnc2c1)CCOP(=O)(O)O [barasertib]
Method in brief: as §1

UniProt O75052, sequence (O75052 whole entry, looked up): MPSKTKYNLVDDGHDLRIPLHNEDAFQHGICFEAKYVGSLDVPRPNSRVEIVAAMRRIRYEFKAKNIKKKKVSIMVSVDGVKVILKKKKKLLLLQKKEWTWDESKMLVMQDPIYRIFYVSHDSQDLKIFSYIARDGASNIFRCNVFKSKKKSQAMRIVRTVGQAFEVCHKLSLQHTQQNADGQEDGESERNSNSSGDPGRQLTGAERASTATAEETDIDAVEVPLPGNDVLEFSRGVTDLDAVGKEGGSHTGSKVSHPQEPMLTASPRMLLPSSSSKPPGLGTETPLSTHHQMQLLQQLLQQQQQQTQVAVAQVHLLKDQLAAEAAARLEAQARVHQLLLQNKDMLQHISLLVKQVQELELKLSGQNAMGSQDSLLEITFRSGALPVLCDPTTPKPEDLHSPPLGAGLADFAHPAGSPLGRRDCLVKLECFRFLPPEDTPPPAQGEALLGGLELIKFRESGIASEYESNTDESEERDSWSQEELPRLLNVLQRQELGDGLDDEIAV
UniProt Q6N063, sequence (Q6N063 whole entry, looked up): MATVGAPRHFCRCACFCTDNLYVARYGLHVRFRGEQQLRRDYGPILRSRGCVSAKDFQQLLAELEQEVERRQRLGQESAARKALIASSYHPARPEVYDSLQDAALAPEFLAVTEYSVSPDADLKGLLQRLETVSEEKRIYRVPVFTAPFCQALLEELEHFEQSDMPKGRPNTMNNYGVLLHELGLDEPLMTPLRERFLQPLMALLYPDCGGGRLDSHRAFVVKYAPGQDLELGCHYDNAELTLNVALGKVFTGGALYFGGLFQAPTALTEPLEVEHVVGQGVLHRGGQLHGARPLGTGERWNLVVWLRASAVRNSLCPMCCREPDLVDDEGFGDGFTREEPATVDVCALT
UniProt Q92686, sequence (Q92686 whole entry, looked up): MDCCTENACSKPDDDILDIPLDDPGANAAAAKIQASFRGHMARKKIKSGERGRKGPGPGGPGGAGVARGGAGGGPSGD
UniProt O75438, sequence (O75438 whole entry, looked up): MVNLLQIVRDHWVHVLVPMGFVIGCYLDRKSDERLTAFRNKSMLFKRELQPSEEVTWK
UniProt P03891, sequence (P03891 whole entry, looked up): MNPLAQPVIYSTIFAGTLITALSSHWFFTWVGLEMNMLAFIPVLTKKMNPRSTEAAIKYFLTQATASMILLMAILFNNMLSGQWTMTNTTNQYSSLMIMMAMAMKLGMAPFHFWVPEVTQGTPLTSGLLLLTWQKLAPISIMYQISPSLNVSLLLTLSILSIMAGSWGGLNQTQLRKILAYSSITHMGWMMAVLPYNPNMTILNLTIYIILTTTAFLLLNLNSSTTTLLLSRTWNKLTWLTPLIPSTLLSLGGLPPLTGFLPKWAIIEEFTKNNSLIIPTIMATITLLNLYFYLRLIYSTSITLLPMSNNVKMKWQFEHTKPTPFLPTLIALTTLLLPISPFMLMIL
UniProt Q6P1R3, sequence (Q6P1R3 whole entry, looked up): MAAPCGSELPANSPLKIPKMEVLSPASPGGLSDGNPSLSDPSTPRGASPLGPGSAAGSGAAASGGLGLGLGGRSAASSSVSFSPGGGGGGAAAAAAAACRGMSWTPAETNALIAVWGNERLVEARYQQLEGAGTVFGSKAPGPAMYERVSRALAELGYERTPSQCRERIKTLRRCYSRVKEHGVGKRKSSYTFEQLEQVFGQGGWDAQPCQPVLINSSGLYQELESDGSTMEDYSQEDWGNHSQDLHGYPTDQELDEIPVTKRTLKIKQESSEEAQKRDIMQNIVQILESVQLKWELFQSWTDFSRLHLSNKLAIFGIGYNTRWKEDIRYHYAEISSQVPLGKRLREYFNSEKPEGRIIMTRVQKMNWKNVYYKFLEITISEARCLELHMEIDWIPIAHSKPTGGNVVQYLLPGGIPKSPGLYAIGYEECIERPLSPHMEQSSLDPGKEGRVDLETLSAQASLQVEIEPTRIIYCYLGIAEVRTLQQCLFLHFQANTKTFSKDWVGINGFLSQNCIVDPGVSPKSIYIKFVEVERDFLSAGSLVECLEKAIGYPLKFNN
UniProt P30414, sequence (P30414 whole entry, looked up): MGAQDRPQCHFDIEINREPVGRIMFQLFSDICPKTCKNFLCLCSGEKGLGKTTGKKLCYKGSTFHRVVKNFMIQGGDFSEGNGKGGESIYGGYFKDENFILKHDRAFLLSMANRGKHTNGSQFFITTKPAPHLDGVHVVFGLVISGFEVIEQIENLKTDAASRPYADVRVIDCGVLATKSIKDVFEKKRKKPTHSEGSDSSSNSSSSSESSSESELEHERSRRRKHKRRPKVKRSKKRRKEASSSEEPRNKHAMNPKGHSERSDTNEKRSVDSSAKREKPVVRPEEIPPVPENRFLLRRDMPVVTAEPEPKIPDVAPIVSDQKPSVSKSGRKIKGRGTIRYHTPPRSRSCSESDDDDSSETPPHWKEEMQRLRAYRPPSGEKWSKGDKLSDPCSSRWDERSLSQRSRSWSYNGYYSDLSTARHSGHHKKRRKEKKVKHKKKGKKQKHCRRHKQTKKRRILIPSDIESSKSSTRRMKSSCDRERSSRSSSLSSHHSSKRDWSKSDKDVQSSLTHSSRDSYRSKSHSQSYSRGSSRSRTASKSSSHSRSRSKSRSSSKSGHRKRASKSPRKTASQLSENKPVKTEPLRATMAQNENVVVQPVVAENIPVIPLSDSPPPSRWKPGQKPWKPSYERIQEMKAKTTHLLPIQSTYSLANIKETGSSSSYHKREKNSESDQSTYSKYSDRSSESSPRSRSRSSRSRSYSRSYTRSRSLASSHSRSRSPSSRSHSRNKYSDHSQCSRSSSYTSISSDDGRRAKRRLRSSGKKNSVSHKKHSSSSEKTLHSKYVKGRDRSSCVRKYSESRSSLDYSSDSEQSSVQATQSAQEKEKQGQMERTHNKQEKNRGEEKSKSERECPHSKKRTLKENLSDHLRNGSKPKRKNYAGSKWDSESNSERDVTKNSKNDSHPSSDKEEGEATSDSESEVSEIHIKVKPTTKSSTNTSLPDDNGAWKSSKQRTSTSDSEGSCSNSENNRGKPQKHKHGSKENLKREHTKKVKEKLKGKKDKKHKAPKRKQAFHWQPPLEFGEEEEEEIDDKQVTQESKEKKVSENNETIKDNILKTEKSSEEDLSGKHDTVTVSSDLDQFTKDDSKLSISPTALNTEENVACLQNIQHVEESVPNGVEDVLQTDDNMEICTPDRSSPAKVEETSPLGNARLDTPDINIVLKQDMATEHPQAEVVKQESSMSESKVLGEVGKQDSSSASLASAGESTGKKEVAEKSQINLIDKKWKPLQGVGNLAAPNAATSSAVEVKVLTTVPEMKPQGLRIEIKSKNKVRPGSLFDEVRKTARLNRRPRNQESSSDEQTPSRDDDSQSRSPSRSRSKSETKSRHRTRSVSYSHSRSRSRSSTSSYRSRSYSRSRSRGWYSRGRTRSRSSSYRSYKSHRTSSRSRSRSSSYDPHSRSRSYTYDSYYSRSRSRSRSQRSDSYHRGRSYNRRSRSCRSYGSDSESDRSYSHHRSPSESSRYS
UniProt Q9H1P3, sequence (Q9H1P3 whole entry, looked up): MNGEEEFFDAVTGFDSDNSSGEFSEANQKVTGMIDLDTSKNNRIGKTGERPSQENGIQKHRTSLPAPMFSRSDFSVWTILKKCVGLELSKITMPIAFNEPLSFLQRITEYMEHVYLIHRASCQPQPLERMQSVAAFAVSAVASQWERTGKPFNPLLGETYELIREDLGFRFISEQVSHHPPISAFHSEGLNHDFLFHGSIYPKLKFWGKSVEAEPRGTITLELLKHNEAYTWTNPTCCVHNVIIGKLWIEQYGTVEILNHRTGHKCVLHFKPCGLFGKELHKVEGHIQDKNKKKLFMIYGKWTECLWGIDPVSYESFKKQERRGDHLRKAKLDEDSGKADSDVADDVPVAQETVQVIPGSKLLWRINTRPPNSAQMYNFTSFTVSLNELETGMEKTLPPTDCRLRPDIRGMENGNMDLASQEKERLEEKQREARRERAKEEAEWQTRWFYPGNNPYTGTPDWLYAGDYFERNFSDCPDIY
UniProt O75030, sequence (O75030 whole entry, looked up): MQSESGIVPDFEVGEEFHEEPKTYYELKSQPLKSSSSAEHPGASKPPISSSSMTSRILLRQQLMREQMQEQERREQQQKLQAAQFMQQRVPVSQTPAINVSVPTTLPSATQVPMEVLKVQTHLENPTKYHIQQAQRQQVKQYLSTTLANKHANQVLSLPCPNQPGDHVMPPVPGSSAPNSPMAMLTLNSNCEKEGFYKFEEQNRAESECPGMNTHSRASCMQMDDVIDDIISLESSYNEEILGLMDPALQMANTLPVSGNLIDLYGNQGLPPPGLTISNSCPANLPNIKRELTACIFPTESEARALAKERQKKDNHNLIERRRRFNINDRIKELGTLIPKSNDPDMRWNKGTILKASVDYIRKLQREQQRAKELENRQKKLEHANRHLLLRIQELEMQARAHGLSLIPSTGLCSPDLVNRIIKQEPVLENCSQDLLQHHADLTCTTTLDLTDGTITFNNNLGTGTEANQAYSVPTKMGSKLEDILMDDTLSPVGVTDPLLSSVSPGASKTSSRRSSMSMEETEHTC
UniProt Q8N5F7, sequence (Q8N5F7 whole entry, looked up): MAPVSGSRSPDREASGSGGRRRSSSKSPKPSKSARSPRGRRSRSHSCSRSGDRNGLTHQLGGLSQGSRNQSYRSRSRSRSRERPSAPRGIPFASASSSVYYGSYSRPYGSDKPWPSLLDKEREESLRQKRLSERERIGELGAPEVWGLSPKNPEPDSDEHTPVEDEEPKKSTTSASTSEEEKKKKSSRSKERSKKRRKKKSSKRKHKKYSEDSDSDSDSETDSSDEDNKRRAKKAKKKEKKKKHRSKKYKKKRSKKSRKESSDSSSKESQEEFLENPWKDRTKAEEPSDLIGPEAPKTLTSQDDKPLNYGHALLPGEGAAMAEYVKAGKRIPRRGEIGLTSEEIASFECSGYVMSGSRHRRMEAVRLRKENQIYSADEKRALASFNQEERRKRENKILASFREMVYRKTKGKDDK
UniProt P48645, sequence (P48645 whole entry, looked up): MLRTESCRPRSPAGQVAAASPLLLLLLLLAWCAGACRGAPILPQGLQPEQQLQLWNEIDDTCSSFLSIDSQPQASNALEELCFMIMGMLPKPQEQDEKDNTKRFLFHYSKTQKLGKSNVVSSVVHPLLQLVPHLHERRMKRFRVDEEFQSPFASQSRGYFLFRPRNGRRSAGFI

Target | log2 fold change [1] | log2 fold change [2] | log2 fold change [3] | log2 fold change [4] | log2 fold change (Nexturastat A) | log2 fold change (vemurafenib) | log2 fold change [5] | log2 fold change [6] | log2 fold change (givinostat) | log2 fold change (barasertib)
MSH6 (UniProt P52701) | 0.076 | -0.078 | 0.112 | 0.108 | -0.049 | 0.119 | 0.194 | 0.03 | 0.35 | 0.171
MOV10 (UniProt Q9HCE1) | 0.044 | 0.017 | -0.055 | -0.067 | 0.221 | -0.027 | -0.048 | 0.054 | -0.006 | -0.05
MRPL46 (UniProt Q9H2W6) | 0.061 | -0.044 | -0.009 | -0.064 | 0.076 | -0.061 | -0.006 | 0.009 | -0.003 | -0.008
NUP85 (UniProt Q9BW27) | -0.02 | 0.025 | 0.102 | -0.001 | -0.041 | 0.01 | 0.019 | -0.02 | 0.015 | 0.017
NIPSNAP3B (UniProt Q9BS92) | -0.133 |  | 0.049 | 0.023 |  | 0.065 | 0.016 | -0.001 | -0.088 | 0.016
NUDT6 (UniProt P53370) |  | 0.049 | 0.064 | 0.075 | -0.119 | 0.002 | -0.037 | -0.092 | -0.027 | 
NRGN (UniProt Q92686) |  | -0.168 | 0.087 | -0.171 | 0.143 |  | 0.032 |  | -0.034 | -0.14
NAP1L1 (UniProt B7Z9C2) |  |  |  | 0.14 |  | -0.304 |  | -0.109 | -0.053 | -0.002
MT-ND2 (UniProt P03891) |  | 0.109 | -0.047 | 0.062 |  | 0.065 | 0.198 | -0.123 | 0.006 | 0.079
MOB2 isoform 3 (UniProt Q70IA6) |  | -0.039 | 0.081 |  | -0.149 |  | 0.018 | 0.163 | 0.061 | -0.121
MYH16 (UniProt Q9H6N6) | 0.484 |  | 0.143 | 0.724 (active) |  | 0.155 | 0.216 | 0.12 | -0.072 | -0.069
NAGPA (UniProt Q9UK23) | -0.028 |  | -0.004 | 0.054 | -0.131 |  | -0.067 | -0.066 | 0.002 | -0.133
NEU3 isoform 2 (UniProt Q9UQ49) | 0.022 |  | -0.112 |  |  |  | 0.133 |  | 0.189 | 
NELFCD (UniProt Q8IXH7) |  |  | 0.02 | 0.18 | 0.094 | 0.15 | 0.051 |  | 0.167 | 0
NIPSNAP2 (UniProt C9J7B1) | 0.067 |  |  |  |  |  |  | -0.182 |  | 0.01
OAF (UniProt Q86UD1) | -0.005 | -0.119 |  |  |  |  |  | -0.346 | -0.071 | 
NDUFA7 (UniProt M0R0N0) | -0.011 |  |  |  |  | -0.195 |  |  | 0.104 | 0.052
MXRA7 isoform 3 (UniProt P84157) |  | 0.178 | -0.174 |  |  |  | 0.193 |  |  | 
NA, A0A494C071 |  |  |  | 0.011 | -0.081 | -0.142 |  | -0.159 |  | 0.043
NKAP (UniProt Q8N5F7) |  | 0.233 | 0.017 | 0.052 | 0.042 | 0.073 | 0.046 | 0.15 | 0.044 | -0.165
NDUFB1 (UniProt O75438) | -0.087 |  | -0.08 | 0.067 | 0.027 | -0.001 | 0.065 | 0.025 | -0.015 | -0.009
MSANTD2 (UniProt Q6P1R3) | -0.024 |  |  |  | 0.239 | -0.062 |  |  |  | 

Target | log2 fold change [1] | log2 fold change [2] | log2 fold change [3] | log2 fold change [4] | log2 fold change (Nexturastat A) | log2 fold change (vemurafenib) | log2 fold change [5] | log2 fold change [6] | log2 fold change (givinostat) | log2 fold change (barasertib)
MMADHC (UniProt Q9H3L0) |  | 0.001 | -0.078 | -0.078 |  | 0.067 | -0.057 | 0.108 | 0.04 | 0.029
NA (UniProt J3KR12) |  | 0.018 |  | 0.073 | -0.283 |  |  | -0.046 |  | 0
NOS1AP (UniProt O75052) |  | -0.016 | 0.08 |  | -0.058 | -0.335 | -0.161 | 0.101 | -0.117 | 0.046
OGFOD2 (UniProt Q6N063) |  | -0.007 |  | -0.091 | 0.117 | 0.001 |  | 0.037 | -0.041 | 0.059
NASP isoform 2 (UniProt P49321) |  |  |  |  |  |  |  | 1.06 |  | 
MLST8 (UniProt Q9BVC4) | 0.118 |  | 0.094 | -0.079 | 0.001 | 0.009 | 0.031 | -0.035 | -0.058 | 0.038
OSBPL2 (UniProt Q9H1P3) |  |  | -0.203 |  |  |  | 0 | -0.264 |  | 
MYO19 (UniProt Q96H55) |  | 0.069 | 0.091 | -0.054 | 0.382 | -0.082 | 0.554 (active) |  | 0.143 | 0.039
OVCA2 (UniProt Q8WZ82) |  | -0.132 | 0.013 | 0.086 |  |  | -0.048 | -0.305 |  | 0.06
MOB3B (UniProt Q86TA1) |  |  | -0.147 | -0.033 |  | 0.137 | -0.272 | 0.039 | 0.174 | 0.018
NNMT (UniProt P40261) | 0.038 |  | 0.012 | 0.039 | -0.082 | 0.011 | -0.001 | -0.093 | -0.076 | -0.04
MITF (UniProt O75030) | 0.005 |  |  | 0.107 |  | 0.016 |  | -0.281 | -0.002 | 
OXR1 isoform 2 (UniProt Q8N573) |  | -0.007 | 0.008 | -0.071 | 0 | 0.126 | 0.027 |  |  | 
MORC2 (UniProt Q9Y6X9) |  |  | -0.059 | 0.047 | -0.046 |  | 0.208 | 0.231 | 0.026 | -0.002
NOLC1 isoform 3 (UniProt Q14978) |  |  |  |  |  |  |  |  | -0.02 | 
NPC1L1 (UniProt Q9UHC9) | -0.014 |  | 0.152 | 0.02 |  | -0.213 | -0.109 | 0.012 |  | -0.037
MRM2 (UniProt Q9UI43) |  |  | 0.046 |  |  | 0.047 | -0.078 |  | 0.001 | 
MLH1 (UniProt P40692) |  |  | 0.023 |  | -0.014 |  | 0.276 | 0.584 (active) |  | 0.11
NKTR (UniProt P30414) |  |  | -0.041 |  |  |  | -0.4 | -0.045 | 0.532 | 0.042
NA, A0A1W2PSA9 |  | 0.108 |  |  |  |  |  |  |  | 
NA (UniProt B2RBV5) | -0.022 |  | -0.245 |  | 0.292 |  | 0.005 | 0.021 |  | 0.002
NMU (UniProt P48645) |  | -0.052 | 0.09 | 0.411 (active) | 0.283 | 0.067 | -0.127 |  | 0.001 | 0.002
